Molecules are shown by their SMILES. Where “and” joins values, the source holds several entries; their conditions need not be identical. Equal values may be shown once. Results filed as inconclusive are left out. Where a structure was tested more than once in an assay, its records may differ in their call. Calls of active or inactive are those of the source. The call rests on the fitted dose curve; in most records, active means well fitted curve in the direction sought with a large enough effect; inconclusive means small, poorly fitted or top-dose-only effect, or another doubt; inactive means no such curve, though single readings can be large; an effect the other way counts as inactive or inconclusive.

For assay [1], the target named is Cytochrome P450 3A7 (Homo sapiens) (UniProt P24462). Nature of the assay: Cytochrome P450 family 3 subfamily A member 7 (CYP3A7) small molecule antagonists: luciferase biochemical qHTS assay (AID 1963596). Further: on the % scale 0 is the no-effect control and ±100 the full control effect; nearly all actives have a fitted effect of over 40% in size. The procedure, abridged: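 Recombinant CYP3A7 P450-Glo luminescent assay: enzyme-proluciferin substrate mix preincubated with compound 10 min at room temperature, reaction started with NADPH regeneration system for 1 h. Luciferin detected by luminescence; ketoconazole as positive control.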

The nature of assay [2]: Viability qHTS for spleen associated tyrosine kinase inhibitor (SYKi) naive MV4-11 cells (AID 1963823). Further: nearly all actives have a fitted effect of over 40% in size. Further: potency means the concentration at half of the fitted maximal effect. The procedure, abridged:
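SYK inhibitor-naive MV4-11 cells, 500 per well, exposed to compounds for 72 hr at 37 C, 5% CO2. Viability read as CellTiter-Glo luminescence after 10 min at room temperature.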

Assay [3] can be described thus: Viability qHTS for spleen associated tyrosine kinase inhibitor (SYKi) drug resistant MV4-11 cells (AID 1963824). Further: nearly all actives have a fitted effect of over 35% in size. Further: potency means the concentration at half of the fitted maximal effect. The procedure, abridged: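 SYK-inhibitor-resistant MV4-11 AML cells were seeded at 500 per well onto compound and cultured 72 hours (37 °C, 5% CO2). CellTiter-Glo was then added, and after 10 min at room temperature, luminescence gave viability.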
For orientation: In qHTS, concentration-response curves come from the screen itself.

A short description of assay [4]: Quantitative highthroughput screen to assess conditional lethalithy of SEM cells grown in RPMI1640 with dialyzed fetal bovine serum (RPMI+ds) (AID 1963884). Further: nearly all actives have a fitted effect of over 35% in size. Further: potency means the concentration at half of the fitted maximal effect.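 On Viability: series mostly up to about 46 µM; 100% = DMSO control wells and 0% = empty wells without cells.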 The essentials:
(§1)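 Each medium arm—HPLM with 10% dialyzed FBS, or RPMI1640 with 5 mM glucose and 10% untreated or dialyzed FBS—was screened against an 11-point, 3-fold compound titration for 48 h at 37 °C, with CellTiter-Glo luminescence as endpoint.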

Assay [5] is described as follows: Cellular viability qHTS for adrenocortical cancer (ACC) cell line SW-13 (AID 1963989). Further: nearly all actives have a fitted effect of over 65% in size. Further: potency means the concentration at half of the fitted maximal effect.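 On activity (max response): cells grown in serum-free medium with ITS supplement; on the % scale 0 is the no-effect control and ±100 the full control effect.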 To be noted: SW-13 ACC cells viability, CellTiter-Glo, 48 h; activity (max response): stronger effect = lower value. The essentials:
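Luminescent ATP read-out (CellTiter-Glo, 20 min at room temperature) measured metabolically competent SW-13 cells after 48 h compound treatment. Final concentrations spanned up to 46 uM; bortezomib served as positive control.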

Assay [6] in a line: Cellular viability qHTS for adrenocortical cancer (ACC) cell line NCI-H295R (AID 1963990). Further: nearly all actives have a fitted effect of over 60% in size. Further: potency means the concentration at half of the fitted maximal effect. The procedure, abridged: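 IC50 and maximal efficacy derive from four-parameter logistic modelling of titration curves, with reads scaled between DMSO-only wells (0%) and doxorubicin hydrochloride (100% inhibition). Compounds spanned up to 46 uM over 48 h.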
Assay [7] can be described thus: Quantitative highthroughput screen to assess conditional lethalithy of NOMO1 cells grown in RPMI1640 with dialyzed fetal bovine serum (RPMI+ds) (AID 1963877). Further: nearly all actives have a fitted effect of over 30% in size. Further: potency means the concentration at half of the fitted maximal effect.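 On Viability: series mostly up to about 46 µM; 100% = DMSO control wells and 0% = empty wells.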 The procedure, abridged:
as §1

Assay [8] is described as follows: Quantitative highthroughput screen to assess conditional lethalithy of NOMO1 cells grown in Human Plasma-Like Medium with dialyzed fetal bovine serum (HPLM+ds) (AID 1963878). Further: nearly all actives have a fitted effect of over 35% in size. Further: potency means the concentration at half of the fitted maximal effect.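 On Viability: 100% = DMSO wells and 0% = empty wells on each plate.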 The procedure, abridged: as §1
A short description of assay [9]: Quantitative highthroughput screen to assess conditional lethalithy of P12 Ichikawa cells grown in Human Plasma-Like Medium with dialyzed fetal bovine serum (HPLM+ds) (AID 1963879). Further: nearly all actives have a fitted effect of over 35% in size. Further: potency means the concentration at half of the fitted maximal effect. On Viability: series mostly up to about 46 µM. To be noted: Potency: viability. The procedure, abridged:
as §1

A short description of assay [10]: Quantitative highthroughput screen to assess conditional lethalithy of P12 Ichikawa cells grown in RPMI1640 with dialyzed fetal bovine serum (RPMI+ds) (AID 1963880). Further: nearly all actives have a fitted effect of over 35% in size. Further: potency means the concentration at half of the fitted maximal effect.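 On Viability: 100% = DMSO wells and 0% = empty wells on each plate.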 The following applies: Potency: P12-Ichikawa viability. The essentials:
as §1

Assay [11] can be described thus: Quantitative highthroughput screen to assess conditional lethalithy of P12 Ichikawa cells grown in RPMI1640 with untreated serum (RPMI+s) (AID 1963881). To be noted: Potency: viability. The procedure, abridged:
as §1

The nature of assay [12]: Quantitative highthroughput screen to assess conditional lethalithy of SEM cells grown in Human Plasma-Like Medium with dialyzed fetal bovine serum (HPLM+ds) (AID 1963882). Further: nearly all actives have a fitted effect of over 35% in size. Further: potency means the concentration at half of the fitted maximal effect. On Viability: series mostly up to about 46 µM. The essentials: as §1
The nature of assay [13]: Quantitative highthroughput screen to assess conditional lethalithy of SEM cells grown in RPMI1640 with unreated serum (RPMI+s) (AID 1963883). Further: nearly all actives have a fitted effect of over 35% in size. Further: potency means the concentration at half of the fitted maximal effect.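 On Viability: 100% = DMSO wells and 0% = empty wells without cells.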 The procedure, abridged:
as §1

Sequence of Cytochrome P450 3A7 (Homo sapiens) (P24462 whole entry, looked up): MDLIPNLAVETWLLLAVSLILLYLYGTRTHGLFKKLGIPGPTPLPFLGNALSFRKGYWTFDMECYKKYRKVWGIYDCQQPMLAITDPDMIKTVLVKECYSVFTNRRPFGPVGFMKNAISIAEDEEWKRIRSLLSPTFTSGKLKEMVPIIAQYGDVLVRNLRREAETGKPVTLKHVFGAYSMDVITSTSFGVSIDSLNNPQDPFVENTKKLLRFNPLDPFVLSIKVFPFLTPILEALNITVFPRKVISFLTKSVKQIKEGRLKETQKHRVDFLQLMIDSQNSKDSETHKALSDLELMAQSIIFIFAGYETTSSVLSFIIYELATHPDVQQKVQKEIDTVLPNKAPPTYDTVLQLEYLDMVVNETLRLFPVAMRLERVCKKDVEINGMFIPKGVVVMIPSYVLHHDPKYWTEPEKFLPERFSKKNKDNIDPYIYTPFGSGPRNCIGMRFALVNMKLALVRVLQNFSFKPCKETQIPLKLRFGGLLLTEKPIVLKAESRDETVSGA

On to `O=C(CO)N1CCC(c2[nH]nc(-c3ccc(Cl)cc3)c2-c2ccncn2)CC1`, for which the Potency entry in [1] and in assay [6] was “inactive” in each case. For the same compound, the Potency in assay [2] was 2.31 µM (active); in assay [3], 9.2 µM (active); in assay [4], 13.2 µM (active). In [5], the activity (max response) was -7.74% (inactive).

Consider `CC(C)Cc1ccc(C(C)C(=O)O)cc1` (stereo unspecified), for which the Potency result in assay [1], in [2], in [3], in [7], in assay [8] and in assay [9] was “inactive” in each case. For the same compound, the Potency result in [10], in assay [11] and in assay [6] was “inactive” throughout. Moreover, in assay [5], the activity (max response) was 8.32% (inactive) and 2.38% (inactive).

Turning to `COc1cc2c(Oc3ccc4[nH]c(C)cc4c3F)ncnc2cc1OCCCN1CCCC1`, the Potency entry in [1] was “inactive”. The Potency in assay [2] was 13 µM (active) and 3.32 µM (active); in assay [3], 5.8 µM (active) and 2.63 µM (active); in assay [12] it was 9.35 µM (active); in assay [13], 4.18 µM (active); in assay [4], 5.26 µM (active); in [5], 25.1 µM (active). The Potency in [6] is 22.4 µM (active).

`CC(C)(Sc1cc(C(C)(C)C)c(O)c(C(C)(C)C)c1)Sc1cc(C(C)(C)C)c(O)c(C(C)(C)C)c1`: the Potency result in [1], in assay [2], in assay [3], in assay [7], in [8] and in assay [10] was “inactive” each time. Besides, the Potency entry in assay [11], in [12], in assay [13], in assay [4] and in [6] was “inactive” each time. In [5], the activity (max response) is 7.94% (inactive) and -9.47% (inactive).

For the compound `Nc1ccn([C@H]2CC[C@@H](CO)O2)c(=O)n1`, the Potency result in assay [1], in assay [2], in assay [3] and in [6] was “inactive” in each case. The Potency in assay [8] is 23.5 µM (active); in assay [4] it was 7.43 µM (active). Also, the activity (max response) in assay [5] was 0.291% (inactive).

As to `Nc1c2c(nc3ccccc13)CCCC2`, the Potency entry in assay [1], in assay [2], in [9], in assay [10], in [11] and in [12] was “inactive” throughout. The Potency entry in assay [4] and in assay [6] was “inactive” throughout. Besides, the Potency entry in assay [3] is “inactive and 18.6 µM (active)”; in assay [7] it was 14.8 µM (active). Further, the activity (max response) in assay [5] is -1.99% (inactive) and -7.86% (inactive).

`CC12CC3CC(C)(C1)CC(N)(C3)C2`: the Potency entry in assay [1], in assay [2], in [12], in [13], in assay [4] and in assay [6] was “inactive” throughout. Moreover, the results for the Potency in assay [3] and in [7] were 3.76 µM (active) and 18.7 µM (active), respectively. Besides, the activity (max response) in [5] was -3.68% (inactive).

Regarding `CC1(C)S[C@@H]2[C@H](N=CN3CCCCCC3)C(=O)N2[C@H]1C(=O)O`, the Potency result in [1], in assay [2] and in [3] was “inactive” each time. The activity (max response) in [5] was 3.39% (inactive).

For the compound `Cn1cnc([N+](=O)[O-])c1Sc1ncnc2nc[nH]c12`, the Potency result in assay [1] was “inactive”. For the same compound, the Potency was 5.9 µM (active) in [2]; 2.15 µM (active) and 2.35 µM (active) in [3]; 5.26 µM (active) in assay [7]; 2.64 µM (active) in assay [8]; 5.9 µM (active) in [10]; 5.01 µM (active) and 9.2 µM (active) and 7.94 µM (active) in assay [5]. The Potency in assay [6] was 3.98 µM (active) and 8.2 µM (active) and 5.62 µM (active).

With `O=c1cc(CO)occ1O`, the Potency entry in assay [1], in assay [2] and in [3] was “inactive” each time. For the same compound, the activity (max response) in [5] is 13.4% (inactive).

Take `CCn1cc(C(=O)O)c(=O)c2cc(F)c(N3CCNCC3)nc21`: the Potency entry in assay [1], in assay [9], in assay [10], in [11], in [12] and in [13] was “inactive” in each case. Moreover, the Potency entry in assay [4] and in [6] was “inactive” throughout. For the same compound, the results for the Potency in assay [2] and in assay [3] were 0.0335 µM (active) and 2.66 µM (active), respectively. Also, the activity (max response) in [5] is 4.85% (inactive).

In the case of `Cn1nnc2c(C(N)=O)ncn2c1=O`, the Potency result in assay [1], in assay [2], in [3] and in assay [6] was “inactive” throughout. For the same compound, the figures for the Potency in assay [8] and in assay [12] were 18.7 µM (active) and 0.332 µM (active), respectively. For the same compound, the activity (max response) in [5] was -0.0469% (inactive) and 5.28% (inactive).

Take `CCn1cc(C(=O)O)c(=O)c2ccc(C)nc21`: the Potency entry in assay [1], in [2], in assay [3], in assay [7], in assay [9] and in assay [10] was “inactive” in each case. Besides, the Potency entry in [11], in assay [12] and in assay [6] was “inactive” throughout. In addition, in [4], the Potency was 5.9 µM (active). The activity (max response) in assay [5] was 13.9% (inactive).

Consider `COc1c(O)cc2c(c1O)[C@@H]1O[C@H](CO)[C@@H](O)[C@H](O)[C@H]1OC2=O`, for which the Potency result in [1], in [2] and in assay [3] was “inactive” in each case. Moreover, the Potency in assay [8] is 14.8 µM (active); in [9] it was 16.6 µM (active); in assay [12], 20.9 µM (active); in [13], 10.5 µM (active); in assay [4], 18.7 µM (active).

As for `Cc1cc(C(C)(C)C)cc(C)c1CC1=NCCN1`, the Potency entry in [1], in [9], in assay [10], in assay [11], in assay [13] and in [4] was “inactive” in each case. For the same compound, the Potency entry in [6] was “inactive”. In addition, the Potency in assay [2] was 3.72 µM (active); in assay [3], 5.25 µM (active). Besides, the activity (max response) in [5] is -1.59% (inactive) and -10.9% (inactive).

For `C[C@@H](N)c1ccc(C(=O)Nc2ccnc3[nH]ccc23)cc1`, the Potency entry in assay [1] and in assay [10] was “inactive” throughout. The Potency is 4.17 µM (active) in assay [2], 10.3 µM (active) in assay [3], 18.7 µM (active) in assay [7] and 25.1 µM (active) in [5].

Consider `CC(C(=O)O)c1ccc(CC2CCCC2=O)cc1` (stereo unspecified), for which the Potency result in assay [1], in assay [2] and in assay [3] was “inactive” in each case. Also, the activity (max response) in [5] was 7.96% (inactive).

The record behind these values is PubChem BioAssay (NCATS).
